PubChem BioAssay (NCATS)
Results filed as inconclusive are left out. Entries that show only a call come without a potency. Active and inactive are the calls of the source. Calls come from the whole dose curve; as a rule, active = well fitted curve in the direction sought with a large enough effect; inconclusive = small, poorly fitted or top-dose-only effect, or another doubt; inactive = no such curve, though single readings can be large; an effect the other way counts as inactive or inconclusive.

assay: qHTS of pediatric cancer cell lines to identify multiple opportunities for drug repurposing: Primary screen for U-2 OS cells (AID 1347096); conditions: U-2 OS viability, CellTiter-Glo luminescence, 48 h; series mostly up to 46 µM; note: nearly all actives have a fitted effect of over 50% in size
Summary of the method: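 Cells (500-1,000/well) rested 5 h, then received compounds for 48 h; metabolically active cells were measured by CellTiter-Glo luminescence. Final concentrations spanned up to 46 µM (MIPE, 11-point) or 0.59 nM-46 µM (NPC, 8-point) in primary screens, 11-point in follow-ups.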

Question: Which Potency does the source give for `CC(=Cc1ccccc1)C=C1SC(=S)N(CC(=O)O)C1=O` here?
Answer: The Potency was “inactive”.

Question: With `COc1ccc2cccc(CCNC(C)=O)c2c1` as the compound, how does the Potency read?
Answer: Its Potency is “inactive”.

Question: With `CC(C)C(C)C=CC(C)C1CCC2C3=CC=C4CC(O)CCC4(C)C3CCC21C` (centres undefined) as the compound, how does the Potency read?
Answer: The Potency was “inactive”.

Question: For `O=C(NC1CCOCC1)c1ccc(-c2cc(-c3cn[nH]c3-c3ccccn3)ccn2)cc1`, which Potency is on record?
Answer: The Potency was “inactive”.

Question: With `CC(C)C(=O)Oc1ccc(CO)cc1[C@H](CCN(C(C)C)C(C)C)c1ccccc1` as the compound, how does the Potency read?
Answer: Its Potency is “inactive”.

Question: Which Potency does the source give for `O=C1NC(=O)C(c2ccccc2)(c2ccccc2)N1` here?
Answer: Its Potency is “inactive”.

Question: For `Cn1c(N2CCCCS2(=O)=O)nc(C(=O)NCc2ccc(F)cc2)c(O)c1=O`, which Potency is on record?
Answer: The Potency was “inactive”.

Question: With `CC(C)(C)c1ccc(C(O)CCCN2CCC(C(O)(c3ccccc3)c3ccccc3)CC2)cc1` (centres undefined) as the compound, how does the Potency read?
Answer: The Potency was “inactive”.

Question: For `O=C1NCC2(CCN(CCc3ccccc3)CC2)O1`, which Potency is on record?
Answer: The Potency was “inactive”.

Question: With `CC(C)(C(=O)NCC(F)(F)C(F)(F)F)C(=O)N[C@@H]1C(=O)Nc2ccccc2-c2ccccc21` as the compound, how does the Potency read?
Answer: Its Potency is “inactive”.

Question: For `O=C(O)c1cc(O)c2c(c1)C(=O)c1cccc(O)c1C2=O`, which Potency is on record?
Answer: The Potency was “inactive”.

assay: qHTS of pediatric cancer cell lines to identify multiple opportunities for drug repurposing: Primary screen for Saos-2 cells (AID 1347097); conditions: Saos-2 viability, CellTiter-Glo ATP luminescence, 48 h; series mostly up to 46 µM; note: nearly all actives have a fitted effect of over 40% in size; note: potency is the fitted concentration of half-maximal effect
Summary of the method: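 Luminescence from CellTiter-Glo served as readout of metabolically active cells after 48 h compound exposure. Titrations: MIPE 11-point, from 0.78 nM; NPC 8-point, from 0.59 nM (final). Concentration-response curves came straight from the primary screen.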

Question: For `Cc1nc(N)sc1-c1ccnc(Nc2ccc(N3CCOCC3)cc2)n1`, which Potency is on record?
Answer: Its Potency is 11.8 µM (active).

Question: For `O=C1c2ccccc2-[n+]2ccc3c([nH]c4ccccc43)c21`, which Potency is on record?
Answer: The Potency was 2.35 µM (active).

Question: Which Potency does the source give for `C[N+](C)(C)CCCCCC[N+](C)(C)C` here?
Answer: Its Potency is “inactive”.

Question: With `C[N+]1(C)[C@@H]2CC(OC(=O)[C@H](CO)c3ccccc3)C[C@H]1[C@H]1O[C@@H]12` (some centres undefined) as the compound, how does the Potency read?
Answer: The Potency was “inactive”.

Question: Which Potency does the source give for `O=C(O)Cc1cccc2ccccc12` here?
Answer: The Potency was “inactive”.

Question: For `NCCS`, which Potency is on record?
Answer: The Potency was “inactive”.

Question: For `COc1ccc(-c2coc3cc(O)ccc3c2=O)cc1`, which Potency is on record?
Answer: Its Potency is “inactive”.

Question: For `CN(C)CCC(c1ccccc1)c1ccccn1` (centres undefined), which Potency is on record?
Answer: The Potency was “inactive”.

Question: With `O=c1c(-c2ccc(O)cc2)coc2cc(O[C@@H]3O[C@H](CO)[C@H](O)[C@H](O)[C@H]3O)ccc12` as the compound, how does the Potency read?
Answer: The Potency was “inactive”.

Question: For `C=C1C(=O)[C@@]23C(CC[C@@H]1[C@H]2O)[C@@]12CO[C@]3(O)[C@@H](O)[C@@H]1C(C)(C)CC[C@@H]2O` (some centres undefined), which Potency is on record?
Answer: Its Potency is 4.69 µM (active).

Question: For `CN[C@@H](C)C(=O)N[C@H]1CN(C(=O)CC(C)C)CC[C@H]2CC[C@@H](C(=O)NC(c3ccccc3)c3ccccc3)N2C1=O`, which Potency is on record?
Answer: Its Potency is 0.296 µM (active).

Question: Which Potency does the source give for `O=c1ccn([C@@H]2O[C@H](CO)[C@H](O)[C@H]2O)c(=O)[nH]1` here?
Answer: Its Potency is “inactive”.

Question: Which Potency does the source give for `Cc1[nH]c(C=C2C(=O)Nc3ccc(S(=O)(=O)Cc4c(Cl)cccc4Cl)cc32)c(C)c1C(=O)N1CCC[C@H]1CN1CCCC1` here?
Answer: Its Potency is 18.7 µM (active).

Question: With `NC[C@@H]1O[C@@H](O[C@H]2[C@@H](O)[C@H](O[C@@H]3[C@@H](O)[C@@H](N)C[C@H](N)[C@H]3O[C@H]3O[C@H](CN)[C@@H](O)[C@@H](O)[C@H]3N)O[C@H]2CO)[C@H](N)[C@@H](O)[C@@H]1O` as the compound, how does the Potency read?
Answer: Its Potency is “inactive”.

Question: For `O=C(O)c1ccccc1C(=O)Nc1ccc(-c2ccccc2)cc1`, which Potency is on record?
Answer: The Potency was “inactive”.

Question: With `O=C(O)c1cc(-c2ccccc2)nc2ccccc12` as the compound, how does the Potency read?
Answer: The Potency was “inactive”.

Question: For `C[C@@H](O)[C@H]1C(=O)N2C(C(=O)O)=C(S[C@@H]3CN[C@H](C(=O)N(C)C)C3)[C@H](C)[C@H]12`, which Potency is on record?
Answer: Its Potency is “inactive”.

Question: With `CC(=Cc1ccccc1)C=C1SC(=S)N(CC(=O)O)C1=O` as the compound, how does the Potency read?
Answer: Its Potency is “inactive”.

Question: Which Potency does the source give for `COc1ccc2cccc(CCNC(C)=O)c2c1` here?
Answer: Its Potency is “inactive”.

Question: For `CC(C)C(C)C=CC(C)C1CCC2C3=CC=C4CC(O)CCC4(C)C3CCC21C` (centres undefined), which Potency is on record?
Answer: Its Potency is “inactive”.

Question: For `CC(C)C(=O)Oc1ccc(CO)cc1[C@H](CCN(C(C)C)C(C)C)c1ccccc1`, which Potency is on record?
Answer: The Potency was “inactive”.

Question: With `O=C1NC(=O)C(c2ccccc2)(c2ccccc2)N1` as the compound, how does the Potency read?
Answer: The Potency was “inactive”.

Question: With `CC(C)(C)c1ccc(C(O)CCCN2CCC(C(O)(c3ccccc3)c3ccccc3)CC2)cc1` (centres undefined) as the compound, how does the Potency read?
Answer: Its Potency is “inactive”.
